# Source: PubChem BioAssay
# Shiga inhibitor – A qHTS for Small Molecule Inhibitors of Shiga Toxin; Vero cells, Shiga toxin protein synthesis inhibition reporter; inhibition, % at 38.7 µM; 290,000 compounds, 9.2% hits; AID 2315, 2010; in the data active = inhibition mostly above about 28%, no sharp cut-off; inactive = mostly below about 43%; note: 0% is about no effect
# LmPK inhibitor – qHTS Assay for Inhibitors of Leishmania Mexicana Pyruvate Kinase (LmPK); Q27686; purified LmPK, Kinase-Glo ATP luminescence, 1 h; Potency, µM (doses to about 57.5 µM), for inactives: at the highest dose activity change, negative = inhibition, hits mostly inhibitors; 290,000 compounds, 0.37% hits; AID 1721, 2009; active = well fitted curve in the direction sought with a large enough effect; inconclusive = small, poorly fitted or top-dose-only effect, or another doubt; inactive = no such curve, though single readings can be large; an effect the other way counts as inactive or inconclusive; note: potency is the fitted concentration of half-maximal effect; % is set by controls: 0 for no effect and ±100 for the full control effect
# Target sequence (Q27686 whole entry, looked up): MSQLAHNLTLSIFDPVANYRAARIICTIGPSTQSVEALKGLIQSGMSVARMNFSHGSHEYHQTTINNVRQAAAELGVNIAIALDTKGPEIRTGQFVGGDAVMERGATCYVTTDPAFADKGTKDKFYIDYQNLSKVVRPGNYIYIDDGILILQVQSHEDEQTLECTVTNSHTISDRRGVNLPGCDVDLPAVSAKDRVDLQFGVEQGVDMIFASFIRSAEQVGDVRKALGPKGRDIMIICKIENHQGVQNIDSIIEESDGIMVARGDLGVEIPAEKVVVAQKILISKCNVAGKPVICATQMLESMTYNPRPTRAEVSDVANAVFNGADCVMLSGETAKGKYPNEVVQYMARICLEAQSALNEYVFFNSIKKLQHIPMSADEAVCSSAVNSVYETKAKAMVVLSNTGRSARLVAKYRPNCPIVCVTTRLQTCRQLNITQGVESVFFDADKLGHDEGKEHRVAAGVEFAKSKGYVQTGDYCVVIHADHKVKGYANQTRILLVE
#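 Kinase-Glo luminescence read after 1 h RT reaction of 0.1 nM LmPK with 0.5 mM PEP and 0.1 mM ADP. Activity scaled between uninhibited and enzyme-free controls.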
# SARS PLpro yeast – qHTS of Yeast-based Assay for SARS-CoV PLP. S. cerevisiae expressing SARS-CoV PLpro, growth rescue. 330,000 compounds, 0.19% hits. Potency, µM (highest dose often 32.9 µM), inactives show at the highest dose activity, positive = growth rescue, most hits filed as activators; note: potency is the fitted concentration of half-maximal effect; 0% is about no effect; nearly all actives have a fitted effect of over 55% in size
# TbPYK inhibitor – qHTS of Trypanosoma Brucei Inhibitors; 410,000 compounds, 0.12% hits; Potency, µM (series often up to 76.8 µM), inactives show at the highest dose activity, negative = inhibition, actives largely listed as inhibitors; TbPYK enzyme, Kinase-Glo Plus ATP luminescence, 45 min; active = well fitted curve in the direction sought with a large enough effect; inconclusive = small, poorly fitted or top-dose-only effect, or another doubt; inactive = no such curve, though single readings can be large; an effect the other way counts as inactive or inconclusive; note: potency is the fitted concentration of half-maximal effect; % is set by controls: 0 for no effect and ±100 for the full control effect; nearly all actives have a fitted effect of over 50% in size
#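 Readout: single end-point luminescence (Kinase-Glo Plus, 10 min). Reaction conditions were TbPYK/substrate plus 130 uM ADP, 45 min at RT, pH 7.2 TEA buffer. No-enzyme wells served as controls, and data were normalized before concentration-response fitting.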
# Cycloheximide cs – Cycloheximide Counterscreen for Small Molecule Inhibitors of Shiga Toxin; cell reporter, cycloheximide protein synthesis inhibition counterscreen; max response, %; 300,000 compounds, 12% hits; AID 2314, 2010; in the data active = max response mostly above about 13%, no sharp cut-off; inactive = mostly below about 14%; note: read at 38.3 µM for the half of the compounds with a filed dose; 0% is about no effect
# NS1 inh – qHTS Assay for Inhibitors of Influenza NS1 Protein Function. Potency, µM (titrated, usually from 46.1 µM), for inactives: at the highest dose activity, positive = more growth. 270,000 compounds, 0.4% hits. AID 2326, 2010; note: potency is the fitted concentration of half-maximal effect; actives are rising curves; nearly all actives have a fitted effect of over 50% in size
#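 Read-out: OD600 growth recovery of NS1-expressing budding yeast. Cells grown overnight at 30C in -URA glucose medium, washed, resuspended and diluted 1:100 in 2% galactose assay medium, pH 6.0. Same strain lacking NS1 served as positive control.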
# The depositor's hits bear a star; ? = inconclusive; / = no result shown; + = active, no number. Many of the other results were omitted from the sample, so hits are more common in it than they were. Unless noted, calls come from the whole dose curve.
SMILES,Shiga inhibitor,LmPK inhibitor,SARS PLpro yeast,TbPYK inhibitor,Cycloheximide cs,NS1 inh
O=C(CNS(=O)(=O)c1ccccc1)OCC(=O)c1ccc(OC(=O)c2ccccc2)cc1,32*,5%,0%,-11%,15*,-1%
CC(C)(C)C1(O)CC(C(F)(F)F)=NN1C(=O)CCCc1ccccc1 (configuration not stated),-8,0%,-1%,-1%,-2,-9%
O=C(Nc1ccccc1)c1ccc(=O)[nH]n1,-2,2%,-1%,2%,-3,-3%
O=C(NNc1c2ccccc2nc2ccccc12)c1ccc(O)cc1,-7,-9%,2%,-11%,24*,-11%
Cc1ccc(CNc2ccc(-c3nc(-c4ccco4)no3)cc2[N+](=O)[O-])cc1,/,/,/,0%,/,/
CN(C(=O)COc1nc2ccccc2s1)c1ccccc1,23*,/,/,/,11,/
Cc1nc(Cl)sc1C(=O)Nc1ccccc1Cl,-8,4%,0%,0%,12,-6%
CCOC(=O)CSc1nnc(N)s1,-3,5%,0%,-1%,-1,4%
COc1cccc(C2CC(=O)Nc3c2c(=O)[nH]c2nc4ccccc4n32)c1 (configuration not stated),/,/,/,5%,/,/
Fc1cccc(NC(=S)N2CCc3ccccc32)c1,36,-1%,1%,2%,31,12%
CCc1noc(C)c1C(=O)OC(C)C(=O)Nc1ccccc1OC (configuration not stated),/,/,1%,5%,/,/
COc1cc(NC(=O)COC(=O)CCOc2ccc(C)cc2)cc(OC)c1,-1,4%,2%,6%,-3,-50%
COc1ccc(-c2nn(-c3ccccc3)cc2CO)cc1,164*,5%,-7%,1%,61*,-56%
Cc1c(C(=O)NCCC2=CCCCC2)cccc1[N+](=O)[O-],94*,-4%,2%,2%,35*,-7%
O=C(O)c1ccc(-c2nc(-c3ccccc3)cs2)cc1,41*,-7%,-8%,-11%,37*,/
NNC(=O)CN1CCCc2ccccc21,92*,7%,1%,4%,69*,/
N#Cc1ccc(CSc2nnc(-c3ccc(Br)cc3)o2)cc1,/,/,/,-5%,/,/
Cc1nc(-c2ccccc2)sc1C1(C)CC(c2cccc(F)c2)=NO1 (configuration not stated),/,/,/,1%,/,/
CCOC(=O)C1(Cc2cccc(Cl)c2)CCCN(C(=O)c2c(CC)noc2C)C1 (configuration not stated),24*,0%,6%,2%,41*,-12%
N#Cc1ccc2c(=O)n(-c3ccccc3)sc2c1,/,/,/,3.2µM*,/,/
CCOc1ccc(NC(=O)Cc2coc3ccc(C)cc23)cc1,/,/,/,2%,/,/
O=C(CSc1nnc(NC(=O)C2CC2)s1)NCc1ccco1,8,2%,18%,-2%,3,?
O=C(COc1ccc2c(c1)OCO2)Nc1ccc(Cl)cn1,69*,-2%,-5%,-10%,51*,-4%
Cc1cc(N)n2nc(C)c(-c3ccccc3)c2n1,21,3%,-45%,-3%,13*,-180%
COc1ccc(OC)c(S(=O)(=O)NCc2csc(-c3ccccc3)n2)c1,-9,2%,-3%,-9%,1,-14%
SMILES,Shiga inhibitor,LmPK inhibitor,SARS PLpro yeast,TbPYK inhibitor,Cycloheximide cs,NS1 inh
CN1CCN(c2cc(-c3cccc(C(=O)O)c3)nc3ccnn23)CC1,/,/,/,1%,/,/
CCCCc1ccc(NC(=O)c2ccc(N(C)S(C)(=O)=O)cc2)cc1,-13,-3%,-1%,-1%,-1,2%
O=C(Oc1oc(-c2ccco2)nc1C=Nc1ccccc1)c1ccoc1,21,-4%,2%,-27%,17*,-55%
COc1ccc2[nH]c(-c3ccccc3)cc2c1,88*,-10%,-3%,-1%,74*,0%
CC(C)(C)C(=O)N1CCN(c2nc3ccc(Br)cc3s2)CC1,31*,-8%,?,4%,23*,-10%
O=S(=O)(Nc1ccncc1)c1ccc(Cl)c(Cl)c1,/,2%,12%,-4%,18*,-16%
COc1ccc(C2=N[C@H](c3ccccc3)CO2)cc1,+,/,/,/,37,/
COC(=O)c1ccc(-c2noc(CN3C[C@H]4CC[C@H]3C4)n2)cc1,21,1%,-2%,-1%,19*,1%
O=C(NCc1ccccn1)c1ccc(-c2ccccc2)cc1,64*,2%,-2%,4%,36*,-3%
CCCCSCCCNC(=O)c1cc(-c2cccnc2)nc2ccc(S(=O)(=O)N3CCC(C)CC3)cc12,/,/,/,5%,/,/
Cc1ccc(OCC(=O)N[C@@H](C)c2nnc3ccccn23)cc1C,-5,2%,-4%,-4%,-3,-4%
CCCNc1ccc(-c2nc(-c3ccccn3)no2)cc1[N+](=O)[O-],/,/,/,-3%,/,/
c1ccc2nc(-c3ccc(N4CCOCC4)cc3)ccc2c1,67*,?,-6%,-25%,33*,8%
Cc1ccc(NC(=O)c2cc(C)nn2-c2ccccc2)cc1,-12,14%,-5%,3%,-1,0%
COc1ccc(C(=O)Nc2ccc(C3CC3(Cl)Cl)cc2)cc1 (configuration not stated),32,11%,-1%,-4%,21*,-5%
CCC(=O)Nc1c(C(=O)Nc2cccc(OC)c2)oc2ccccc12,37,2%,0%,-2%,18*,-5%
CCOc1ccccc1C(=O)OCC(=O)Nc1ccc(OC(F)F)cc1,42,2%,-12%,-1%,17*,-22%
O=C(CS(=O)(=O)Cc1ccccc1)N1CCc2ccccc2C1,40,1%,-5%,-2%,16*,-11%
CCc1cc[n+](-c2nc3ccccc3nc2[N-]S(=O)(=O)c2ccc(Br)s2)cc1,44,1%,4%,-3%,13*,24%
CCn1c(=O)c(-c2nc3ccccc3[nH]2)c(O)c2ccccc21,35,5%,-1%,-1%,22*,/
